Source: PubChem BioAssay (Tox21)
Results filed as inconclusive are left out. The source made the active and inactive calls. The call rests on the fitted dose curve; in most records, active means well fitted cell-killing curve with a large enough effect in the repeat runs; inconclusive means weak or mixed curves; inactive means flat fitted curve, though single readings scatter.

Assay: qHTS RealTime-Glo MT Cell Viability Assay in HepG2 cells - 16 hour (AID 1224885); further: nearly all actives have a fitted effect of over 50% in size
Details: RealTime-Glo luminescence; series mostly up to 76.8 µM
Description: U.S. Tox21 Program National Center for Advancing Translational Sciences [NCATS] NIH Chemical Genomics Center [NCGC] U.S. Environmental Protection Agency [EPA] National Institutes of Environmental Health Sciences [NIEHS] National Toxicology Program [NTP] U.S. Food and Drug Administration [FDA] Tox21 Assay Overview: Measure of cell viability is critical in the cell-base assay. Analysis of cell viability is necessary for the characterization of cell responses to cytotoxic drugs and environmental stress. A RealTime-Glo MT Cell Viability Assay to monitor cell viability in real time of continues cell culture during 40 hours of compound treatment was used to screen Tox21 10K library compounds in HepG2 cells. The RealTime-Glo MT Cell Viability Assay is a nonlytic, homogeneous, bioluminescent method to measure cell viability in real time using a simple, plate-based method. The assay involves adding NanoLuc luciferase and a cell-permeant prosubstrate to cells in culture. Viable cells reduce the proprietary prosubstrate to generate a substrate for NanoLuc luciferase. This substrate diffuses from cells into the surrounding culture medium, where it is rapidly used by the NanoLuc Enzyme to produce a luminescent signal. The signal correlates with the number of viable cells, making the assay well suited for cytotoxicity studies.
Tox21 Assay Protocol Summary: The mixture of HepG2 cell suspension and reagents were dispensed at 600cells/6 ul/well in 1536-well tissue culture treated black solid bottom plates using a Multidrop dispenser. After the assay plates were incubated at a 37 C/5% CO2 incubator for 5 hours, 23 nL of compounds dissolved in DMSO, positive and negative controls was transferred to the assay plate by a pintool work station. The plates were incubated at 37 C for 40 hours. The luminescence intensity were measured at 0h, 8h, 16h, 24h, 32h and 40h time points using ViewLux plate reader during compound treatment.

| Structure (SMILES) | outcome |
| --- | --- |
| O=[N+]([O-])c1ccc([As](=O)(O)O)cc1 | inactive |
| Clc1ccccc1Cl | inactive |
| O=c1n(Cl)c(=O)n(Cl)c(=O)n1Cl | inactive |
| NCC(O)c1ccc(O)cc1 (stereo not given) | inactive |
| CCC12COCN1COC2 | inactive |
| c1ccc2c(c1)oc1ccccc12 | inactive |
| Cn1cc(-c2ccccc2)c(=O)c(-c2cccc(C(F)(F)F)c2)c1 | inactive |
| CC(C)NC(=O)N1CC(=O)N(c2cc(Cl)cc(Cl)c2)C1=O | inactive |
| Cc1ccc(N)cc1Cl | inactive |
| Cc1cc(-c2cc(C)c(N)c(C)c2)cc(C)c1N | inactive |
| Cc1ccccc1O | inactive |
| Nc1ccc(Cc2ccc(N)cc2)cc1 | inactive |
| O=c1[nH]c(=O)[nH]c(=O)[nH]1 | inactive |
| CC(C)=C[C@@H]1[C@@H](C(=O)OCc2coc(Cc3ccccc3)c2)C1(C)C | inactive |
| COC(=O)NS(=O)(=O)c1ccc(N)cc1 | inactive |
| Cc1cc(Cl)ccc1O | inactive |
| CC(C)C1(C)N=C(c2nc3ccccc3cc2C(=O)O)NC1=O (stereo not given) | inactive |
| c1ccc2c(c1)Oc1ccccc1O2 | inactive |
| CCCN(CCC)c1c([N+](=O)[O-])cc(C(F)(F)F)cc1[N+](=O)[O-] | inactive |
| CC1OC(C)OC(C)O1 (stereo not given) | inactive |

| Structure (SMILES) | outcome |
| --- | --- |
| NCCc1ccc(O)cc1 | inactive |
| O=c1[nH]c2ccccc2c(=O)o1 | inactive |
| Oc1ccccc1Cl | inactive |
| CCNc1nc(NC(C)C)nc(SC)n1 | inactive |
| c1ccc(-c2ccccc2)cc1 | inactive |
| Cc1ccc(N)cc1N | inactive |
| Nc1ccc(Br)cc1 | inactive |
| c1cc2c3c(cccc3c1)CC2 | inactive |
| CCC[N+](=O)[O-] | inactive |
| CC(=O)C=C(C)C | inactive |
| C[C@]12CC[C@H]3[C@@H](CC[C@@]45O[C@@H]4C(O)=C(C#N)C[C@]35C)[C@@H]1CC[C@@H]2O | inactive |
| O=C(O)c1ccccn1 | inactive |
| CC(C)(Cl)Cl | inactive |
| O=C(NC(=O)c1c(F)cccc1F)Nc1cc(Cl)c(OC(F)(F)C(F)C(F)(F)F)cc1Cl (stereo not given) | inactive |
| CCCC1COC(Cn2cncn2)(c2ccc(Cl)cc2Cl)O1 (stereo not given) | inactive |
| CCc1cccc(C)c1N(C(=O)CCl)C(C)COC (stereo not given) | inactive |
| CC(C#N)CCC#N (stereo not given) | inactive |
| C1CN2CCN1CC2 | inactive |
| CCN(CC)c1ccccc1 | inactive |
| CC(NC(C)(C)C)C(=O)c1cccc(Cl)c1 (stereo not given) | inactive |
